About 79,000 compounds went through this panel and 15% of them were active in at least one assay; those are over-represented in the sample as a whole. Cut-off read from the data, not from the text of the source: active = growth inhibition above about 70%; inactive = the rest.
Assays:
[1] = NCI Yeast Anticancer Drug Screen. Data for the rad50 strain (AID 155);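 note: 0% = growth of vehicle-only cultures of the same strain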; settings: S. cerevisiae rad50 strain growth inhibition; at 50.0 µM; hits give high values
In short: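 DNA repair mutant yeast, compound exposure, growth read-out; inhibition is taken relative to vehicle.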

[2] = NCI Yeast Anticancer Drug Screen. Data for the mec2-1 strain (AID 157); settings: S. cerevisiae mec2-1 strain, at 50.0 µM, hits give high values
In short: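 Growth inhibition is read against vehicle-treated controls after compound exposure of the mec2-1 yeast strain, which is defective in DNA damage repair or cell cycle control.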

[3] = NCI Yeast Anticancer Drug Screen. Data for the sgs1 mgt1 strain (AID 161);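 note: 0% = growth of cultures given vehicle only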; settings: S. cerevisiae sgs1 mgt1 strain, at 50.0 µM, hits give high values
In short: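 Compounds are added to genetically altered yeast, and growth is compared with cultures given vehicle alone to give percent inhibition.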

[4] = NCI Yeast Anticancer Drug Screen. Data for the cln2 rad14 strain (AID 165);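 note: 0% = growth equal to vehicle treated cultures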; settings: S. cerevisiae cln2 rad14 strain, at 50.0 µM, hits give high values
In short: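 Growth inhibition, relative to vehicle-treated controls, is the read-out. The test organism is a yeast strain with defined genetic alterations, cln2 rad14.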

[5] = NCI Yeast Anticancer Drug Screen. Data for the bub3 strain (AID 167); settings: S. cerevisiae bub3 mutant strain, at 50.0 µM, hits give high values
In short: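 In this screen, a yeast mutant lacking normal mitotic checkpoint function is challenged with compound. Relative growth versus vehicle gives the inhibition value.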

[6] = NCI Yeast Anticancer Drug Screen. Data for the mlh1 rad18 strain (AID 175); settings: S. cerevisiae mlh1 rad18 strain growth inhibition; at 50.0 µM; hits give high values
In short: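 Cells of a genetically altered yeast strain, deficient in DNA damage repair, were treated with compound. Their growth was then compared with that of vehicle-treated cultures to give inhibition.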

Measured: growth inhibition

CCSSC12CCCN1C(=O)C1CCCN1C2=O (stereo not given)
inactive: [1] 49% | [2] 40.9% | [3] 9.4% | [4] -40% | [5] 20.6% | [6] 20.4%

COc1ccc(C[C@H](N)C(=O)NC2C(CO)OC(n3cnc4c(N(C)C)ncnc43)C2O)cc1 (stereo not given in full)
inactive: [1] -1.7% | [2] -35.1% | [3] -18.4% | [4] -0.8% | [5] -26.9% | [6] -17.3%

CCCCCCC1C=CC(CCCCCCCC(=O)O)C(/C=C/CCCCCCCC(=O)O)C1CCCCCC (stereo not given)
inactive: [1] -10.7% | [2] -10.8% | [3] -10.3% | [4] 21% | [5] -25% | [6] 6.85%

CC1(C)CCCN1C(=O)Nc1ccc([N+](=O)[O-])cc1[N+](=O)[O-]
inactive: [1] 4.1% | [2] -7.7% | [3] 5.4% | [4] -12.6% | [5] -4.15% | [6] -14.1%

CC(C)(CO[C@H]1C[C@H]2CC[C@@]1(C)C2(C)C)[N+](=O)[O-]
inactive: [1] 25.4% | [2] -7% | [3] 50% | [4] -17.4% | [5] 12.9% | [6] 18.4%

C/C=C(\C)c1cc(=O)c2c(C)cc3c(c2o1)C(=O)c1c(O)c(C2CC(C)(N(C)C)C(OC(C)=O)C(C)O2)cc(C2CC(N(C)C)C(O)C(C)O2)c1C3=O (stereo not given)
inactive: [1] 17% | [2] 1.95% | [3] 9.8% | [4] 7.35% | [5] 8.15% | [6] -59.6%

CCCCOC(=O)/C(=C\c1cccc(OC)c1)NC(=O)c1ccccc1
inactive: [1] 15.8% | [2] 14.9% | [3] 28.5% | [4] 11.2% | [5] 58.2% | [6] 34.6%

CCC(C)NC(=O)/C=C/C(=O)NC(C)CC (stereo not given)
inactive: [1] 5.4% | [2] -4.25% | [3] -5.75% | [4] -29.7% | [5] 4.95% | [6] 8.5%

O=C1CCC2=C(N1)C(=O)C=CC2=O
inactive: [1] 1.8% | [2] 13.2% | [3] -13.2% | [4] -32% | [5] -8.35% | [6] 10.9%

CC1(C)NC(=O)N(CCCCCCN2C(=O)NC(C)(C)C2=O)C1=O
inactive: [1] 5.1% | [2] -9.45% | [3] 5.85% | [4] 6.1% | [5] -20.2% | [6] 8.6%

N#C/C(=N\NC(=O)c1cccc(C(=O)N/N=C(\C#N)c2ccccc2Cl)n1)c1ccccc1Cl
inactive: [1] -0.95% | [2] -10.9% | [3] -5.1% | [4] -14.6% | [5] -1.85% | [6] 4.2%

CCN(CC)CCN=C1Nc2ccccc2N(O)N1
inactive: [1] 0.55% | [2] -1.5% | [3] 11.6% | [4] -23.3% | [5] 12.6% | [6] -2.95%

O=C(CCCCCCCCC(=O)NC1CCCCC1)NC1CCCCC1
inactive: [1] -13.2% | [2] -26.5% | [3] -21.6% | [4] -20.8% | [5] -19% | [6] -5.4%

Cc1ccccc1N=Nc1c(C)nc(N)nc1-c1ccccc1
inactive: [1] 1% | [2] 8.6% | [3] 6.2% | [4] -12.6% | [5] -14.5% | [6] 12.2%

NC(=NCC(O)c1ccccc1)Nc1ccccc1 (stereo not given)
inactive: [1] 0.75% | [2] -8.6% | [3] 15.1% | [4] 6.1% | [5] 18.1% | [6] 10.6%

Cc1nc2cccc3ccc4cc5ccccc5c1c4c32
inactive: [1] 69.6% | [2] 12.7% | [3] 16.1% | [4] 7.3% | [5] 25.9% | [6] 14.9%

O=c1oc2ccccc2c2c1cnn2-c1ccccc1
inactive: [1] -12.7% | [2] -4% | [3] -7.85% | [4] -5.9% | [5] -21.7% | [6] -4.45%

CCCCCCCCCCOC(=O)c1ccccc1O
inactive: [1] -4.95% | [2] -7.15% | [3] 3.1% | [4] -111% | [5] 4.4% | [6] -10.4%

CCCCOC(=O)C(=O)C(CC(CC)C(=O)c1ccccc1)C(=O)C=C(C)C (stereo not given)
inactive: [1] -28.9% | [2] -8.5% | [3] -9.55% | [4] -15.2% | [5] -13.6% | [6] 15.2%

O=C(O)CC(=O)Nc1cc([N+](=O)[O-])ccc1OCc1ccccc1
inactive: [1] -2.95% | [2] 3.6% | [3] -1.1% | [4] -14.7% | [5] 5.7% | [6] 0.85%

COc1ccc(C2=C(N)c3c(Cl)cccc3C2=O)cc1
inactive: [1] 6.35% | [2] 3.4% | [3] 30.2% | [4] 14.8% | [5] 21.5% | [6] -58.2%

O=S(=O)(O)C(c1ccccc1)C(O)c1ccccc1 (stereo not given)
inactive: [1] 0.95% | [2] -8.95% | [3] -14.4% | [4] -25.2% | [5] -20.9% | [6] -0.25%

N=C(N)c1ccc(C(=N)N)cc1
inactive: [1] -16.4% | [2] -14.3% | [3] -20.3% | [4] -0.35% | [5] -0.75% | [6] -33.2%

O=C1c2ccccc2C(=O)N1Br
inactive: [1] 0.15% | [2] -19.5% | [3] 6.5% | [4] 10.8% | [5] 3.6% | [6] 18.9%

O=C(O)c1ccc(CS(=O)(=O)c2ccccc2C(=O)O)cc1
inactive: [1] 9% | [2] -0.6% | [3] 2.05% | [4] 15.8% | [5] 5.6% | [6] 20.2%

COC1OC2COC(c3ccccc3)OC2C2C1N2C(=S)SC (stereo not given)
inactive: [1] -4.05% | [2] 1.7% | [3] -2.7% | [4] -17.6% | [5] -0.75% | [6] -0.55%

O=c1[nH]cc(CCOCc2ccccc2)c(=O)[nH]1
inactive: [1] -4.3% | [2] -8.15% | [3] 0.3% | [4] 34.2% | [5] -10.4% | [6] -17%

Cc1nnnn1-c1ccc([N+](=O)[O-])cc1
inactive: [1] 8.45% | [2] 8.35% | [3] -1.5% | [4] -17.6% | [5] 0.75% | [6] 7.4%

N#Cc1nc(NC(=O)c2ccccc2)sc1N
inactive: [1] -5.7% | [2] -29.9% | [3] -27.6% | [4] 11.2% | [5] 4.2% | [6] -10.2%

Cc1c(NC(=O)Nc2c(Cl)cccc2Cl)c(=O)n(-c2ccccc2)n1C
inactive: [1] -42.8% | [2] -36.3% | [3] -15.5% | [4] -10.2% | [5] -29.9% | [6] -39.9%

Cc1ccc(Br)c([N+](=O)[O-])c1
inactive: [1] 5.1% | [2] -4.75% | [3] 2.1% | [4] 5.85% | [5] -0.2% | [6] 1.75%

N#CCCOCc1ccccc1
inactive: [1] -46.8% | [2] -23.8% | [3] -1.05% | [4] -3.15% | [5] -15.1% | [6] 0.55%

C=CCc1cc(OC)ccc1O
inactive: [1] 22.3% | [2] 36.8% | [3] 30.8% | [4] -3% | [5] 22.3% | [6] 19.6%

CCCCNC(=O)c1ccc(C(C)C)cc1
inactive: [1] 9.2% | [2] -0.95% | [3] 0.4% | [4] -4.15% | [5] -0.9% | [6] -5.05%

CCCCCCCCCCCCNCC(O)c1cc(-c2ccccc2)nc2c(Cl)cc(Cl)cc12 (stereo not given)
inactive: [1] 8.1% | [2] 8.9% | [3] 31.9% | [4] 29.1% | [5] -8% | [6] 26.5%

CCOC1NC(/N=C/c2ccc(OC)cc2)=C(C#N)C1C#N (stereo not given)
inactive: [1] -29.2% | [2] -6.7% | [3] -49.5% | [4] 12.4% | [5] -28.1% | [6] -35%

ClC/C=C/COC1CCCCO1 (stereo not given)
inactive: [1] 6.8% | [2] -8.55% | [3] -8.5% | [4] -13.8% | [5] -7.6% | [6] -8.9%

CCC1(C)N=C(N)Nc2nc3ccccc3n21 (stereo not given)
inactive: [1] -9.95% | [2] 0.35% | [3] -7.65% | [4] -28.6% | [5] 0.4% | [6] -18.2%

COc1ccc(/C=N/Nc2c([N+](=O)[O-])cc(C)cc2[N+](=O)[O-])cc1
inactive: [1] 35.1% | [2] 13.2% | [3] 16.3% | [4] 13% | [5] 11.8% | [6] 7.8%

CCOc1ccc(C(=O)OC)cc1
inactive: [1] 31.1% | [2] -3.45% | [3] 31% | [4] 16.8% | [5] 38.8% | [6] 23.7%
